Our source for the sensor-assay potency score (higher = more potent) values is the OligoGym collection.
Further: reference of the scale not given here.

One experiment deals with NAGPA. Nature of the experiment: pooled miR-30 sensor sort-seq; sequence = guide strand. To be noted: shRNA.
TCTCGTCACACTCTGTGGCTTG gave a sensor-assay potency score (higher = more potent) of 0.00905.

For TTCCTCTCTGCTCTGGACAGGA, the sensor-assay potency score (higher = more potent) is -0.227. On to TGTCTCGTCACACTCTGTGGCT, for which the sensor-assay potency score (higher = more potent) is -0.832. The same measure, in the same setting: in the case of TTGATGTAGATGCTTCCATTAC it was -1.88; in that of TGTGTCTCGTCACACTCTGTGG, -1.05. On the same count and under the same terms, in the case of AAGCCGAATAGTGCAAGCCGGA it was -1.15. For the sequence TCGTTGATGTAGATGCTTCCAT, the sensor-assay potency score (higher = more potent) was -0.346. Regarding TTGAGCACAAAGGTGGCAGAGC, the sensor-assay potency score (higher = more potent) was -0.854.

For another experiment, the target named is NAGS. Described as above. The note with it: shRNA.
Sequence TTGACCAGGTCCACTAGACGGC came in with a sensor-assay potency score (higher = more potent) of -0.973.

Regarding TAGTCGTCCCTGAGCTTCTTGC, the sensor-assay potency score (higher = more potent) is -1.38. The same measure, in the same setting: next, TCTACCAGCACCTTGCAGCTCT: 0.351; TTGATGGGGTTGGTGACCCGGG: -1.22; TTGCACACCAGGTCCAGGTCGG: -0.37.

In turn, TGTAGCTTTAGAGTGAGTCGAG registered a sensor-assay potency score (higher = more potent) of 0.177. The same measure, in the same setting: in the case of TTATTGAGGAAGATGATTTTGG it was -0.526; in that of TTTAGAGTGAGTCGAGTTGGGG, -0.776; in that of TTACTCAGGACCTTATGACTGC, -0.0355. Regarding TTGAGGAAGATGATTTTGGTGG, the sensor-assay potency score (higher = more potent) is -0.197. TCACTGTGTTTGAAGTACCAGG registered a sensor-assay potency score (higher = more potent) of -0.966. For the sequence TTAGAGTGAGTCGAGTTGGGGT, the sensor-assay potency score (higher = more potent) is -0.187.

For another experiment, the target named is NAP1L5. The description is as above. The note with it: shRNA.
Take TTATAGATGTCATTATACTTTT: the sensor-assay potency score (higher = more potent) was -1.32. As for TTGAGGGCCAGGACTCGGCATT, the sensor-assay potency score (higher = more potent) was -1.45. The sequence TCTATCTTATCGCATCGCTTCT had a sensor-assay potency score (higher = more potent) of -0.911. The same measure, in the same setting: next, TATACTTTTTTTCCAGAGCCTG: -1; TATCTTATCGCATCGCTTCTGC: 0.0139. As for TTGGATCTTGGCGAGTAGGGGC, the sensor-assay potency score (higher = more potent) is -0.336. In turn, TTGGCTTCTATCTTATCGCATC gave a sensor-assay potency score (higher = more potent) of -1.13. On the same count and under the same terms, next, ATACTTTTTTTCCAGAGCCTGA: -1.24.

In the case of TCTTATCGCATCGCTTCTGCAG, the sensor-assay potency score (higher = more potent) is -1. With TTTTTGAGGGCCAGGACTCGGC, the sensor-assay potency score (higher = more potent) is -1.25. Still for that read-out and setting: in the case of TTCTATCTTATCGCATCGCTTC it was -0.589.

The target in a further experiment is NARF. The experiment is described as above. To be noted: shRNA.
ATCCTCGTTGAACAGCTCCTTG gave a sensor-assay potency score (higher = more potent) of -0.97. Same read-out and setting: in the case of TATTTGAGCAATTTCACCTGAT it was 0.609; in that of TTTAGCAGCAAAATAAGGCAAA, -0.927.

Regarding TGGTGCAATCTTGTCTCGCTGT, the sensor-assay potency score (higher = more potent) was -0.584. On to TTATTTGAGCAATTTCACCTGA, for which the sensor-assay potency score (higher = more potent) turned out to be 0.612. Same read-out and setting: next, AAATCCGCAGCTATCGTCGTAT: -0.245; TTGTTTTCTTACTACATTCCTT: -0.477.

Turning to TTGAACAGCTCCTTGGCCGCAT, the sensor-assay potency score (higher = more potent) was determined as 0.2. On the same count and under the same terms, in the case of TGAGGTATCACATTTCTTGTTA it was -0.0479.
